Test results from PMC5540273 (PLoS ONE, 2017).

Test system: RIOK3
Conditions: concentration: 1 μM, replicates: in singlicate; n = 1
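Further: KINOMEscan kinase panel screen.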

Row | Structure (SMILES) | %Inh
1 | COc1cc(Nc2nccc(N3CCC(NC(=O)Nc4cccc(C(C)=O)c4)C3)n2)cc(OC)c1OC (centres unmarked) [GSK1379753] | 65%
2 | CCn1c(-c2nonc2N)nc2c(C#CC(C)(C)O)ncc(OCCCCN)c21.O=C(O)C(F)(F)F.O=C(O)C(F)(F)F [GSK507274] | 0%
3 | COc1cc(Nc2nccc(-c3c(-c4cccc(NC(=O)c5c(F)cccc5F)c4)nn4ncccc34)n2)cc(OC)c1OC [GSK327238] | 24%
4 | O=C(Nc1n[nH]c2nc(-c3ccc(O)cc3)ccc12)C1CC1 [SB-710363] | 46%
5 | O=c1[nH]cc(-c2ccc(N3CCOCC3)cc2)c2sc(-c3cn[nH]c3)cc12 [GSK2276055] | 25%
6 | O=C(Nc1cccc(-c2nn3ccccc3c2-c2ccnc(Nc3cccc(F)c3)n2)c1)c1c(F)ccc(F)c1Cl [GSK357952] | 16%
7 | CC(C)c1nc(-c2cccc(NS(=O)(=O)c3c(F)cccc3F)c2F)c(-c2ccnc(Nc3ccc(N4CCOCC4)nc3)n2)s1 [GSK2008607] | 17%
8 | CC(=O)N1CCN(c2ccc(Nc3nccc(-c4sc(C(C)C)nc4-c4cccc(NS(=O)(=O)c5cccc(Cl)c5)c4)n3)cn2)CC1 [GSK1660437] | 4%
9 | O=C(Nc1cccc(-c2nn3ncccc3c2-c2ccnc(Nc3ccccc3)n2)c1)c1c(F)cccc1F [GSK198271] | 16%
10 | Cl.c1ccc(-c2ccc3c(Nc4ccc5[nH]ncc5c4)ccnc3c2)nc1 [GW440137] | 32%
11 | Cn1cc(-c2[nH]c3cc(NC(=O)[C@H](N)C4CCCCC4)cc4c3c2C=NNC4=O)cn1 | 88%
